Where a chain is given by its changes, count along the chain named.
Experiments:
Experiment in all cases: PBM; 200 nM protein, PBS
Conditions in all cases: dsDNA, one strand shown
NKX2-5 [1] = biological target: NKX2-5 (Homo sapiens, UniProt P52952 125-210, R139K)
PAX4 [2] = biological target: T1, PAX4 (Homo sapiens, UniProt O43316 9-242, R200K)
T1 sequence: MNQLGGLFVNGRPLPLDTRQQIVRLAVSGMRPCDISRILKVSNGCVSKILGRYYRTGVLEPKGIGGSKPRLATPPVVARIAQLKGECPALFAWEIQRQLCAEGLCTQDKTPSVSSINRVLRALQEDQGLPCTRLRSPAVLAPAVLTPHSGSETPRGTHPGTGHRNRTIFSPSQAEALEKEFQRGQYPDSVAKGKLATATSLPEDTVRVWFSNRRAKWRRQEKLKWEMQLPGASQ

PAX4 [3] = biological target: T2, PAX4 (Homo sapiens, UniProt O43316 9-242)
T2 sequence: T1 sequence with K192R

ALX3 [4] = biological target: ALX3 (Homo sapiens, UniProt O95076 139-225, N203Q)
PAX4 [5] = biological target: T3, PAX4 (Homo sapiens, UniProt O43316 9-242, R200Q)
T3 sequence: T1 sequence with K192Q

PAX4 [6] = biological target: T4, PAX4 (Homo sapiens, UniProt O43316 9-242, F177V)
T4 sequence: T1 sequence with F169V, K192R

ALX3 [7] = biological target: ALX3 (Homo sapiens, UniProt O95076 139-225)
PAX4 [8] = biological target: T5, PAX4 (Homo sapiens, UniProt O43316 9-242, F177Y)
T5 sequence: T1 sequence with F169Y, K192R

ALX3 [9] = biological target: ALX3 (Homo sapiens, UniProt O95076 139-225, L168Q)
ALX3 [10] = biological target: ALX3 (Homo sapiens, UniProt O95076 139-225, L168V)
PAX4 [11] = biological target: T6, PAX4 (Homo sapiens, UniProt O43316 9-242, R227W)
T6 sequence: T1 sequence with K192R, R219W

ALX3 [12] = biological target: ALX3 (Homo sapiens, UniProt O95076 139-225, N203S)
NKX2-5 [13] = biological target: NKX2-5 (Homo sapiens, UniProt P52952 125-210)
HOXA2 [14] = biological target: HOXA2 (Homo sapiens, UniProt O43364 129-215, R185T)
HOXD13 [15] = biological target: HOXD13 (Homo sapiens, UniProt P35453 263-343, T313R)
HOXA2 [16] = biological target: HOXA2 (Homo sapiens, UniProt O43364 129-215, R185K)
HOXD13 [17] = biological target: HOXD13 (Homo sapiens, UniProt P35453 263-343)
HOXD13 [18] = biological target: HOXD13 (Homo sapiens, UniProt P35453 263-343, T313A)
HOXA2 [19] = biological target: HOXA2 (Homo sapiens, UniProt O43364 129-215, Y150S)
HOXA2 [20] = biological target: HOXA2 (Homo sapiens, UniProt O43364 129-215)
PRRX1 [21] = biological target: PRRX1 (Homo sapiens, UniProt P54821 80-166, F113S)
NKX2-6 [22] = biological target: T7, NKX2-6 (Homo sapiens, UniProt A6NCS4 118-204, R150C)
T7 sequence: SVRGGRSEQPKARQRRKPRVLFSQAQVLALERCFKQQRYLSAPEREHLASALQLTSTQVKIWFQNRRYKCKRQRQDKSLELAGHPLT

NKX2-6 [23] = biological target: T8, NKX2-6 (Homo sapiens, UniProt A6NCS4 118-204)
T8 sequence: T7 sequence with C33R

NKX2-6 [24] = biological target: T9, NKX2-6 (Homo sapiens, UniProt A6NCS4 118-204, F151L)
T9 sequence: T7 sequence with C33R, F34L

NKX3-2 [25] = biological target: NKX3-2 (Homo sapiens, UniProt P78367 192-278, P234S)
PRRX1 [26] = biological target: PRRX1 (Homo sapiens, UniProt P54821 80-166)
NKX3-2 [27] = biological target: NKX3-2 (Homo sapiens, UniProt P78367 192-278)
HOXC9 [28] = biological target: HOXC9 (Homo sapiens, UniProt P31274 178-260, K195R)
HOXC9 [29] = biological target: HOXC9 (Homo sapiens, UniProt P31274 178-260)
HOXC9 [30] = biological target: HOXC9 (Homo sapiens, UniProt P31274 178-260, R193K)
PROP1 [31] = biological target: PROP1 (Homo sapiens, UniProt O75360 56-141)
PROP1 [32] = biological target: PROP1 (Homo sapiens, UniProt O75360 56-141, R99H)
HOXC9 [33] = biological target: HOXC9 (Homo sapiens, UniProt P31274 178-260, R222W)
PROP1 [34] = biological target: PROP1 (Homo sapiens, UniProt O75360 56-141, F88S)
HOXA4 [35] = biological target: HOXA4 (Homo sapiens, UniProt Q00056 201-287, W262R)
HOXA4 [36] = biological target: HOXA4 (Homo sapiens, UniProt Q00056 201-287, R217L)
HOXA4 [37] = biological target: HOXA4 (Homo sapiens, UniProt Q00056 201-287)
VAX1 [38] = biological target: VAX1 (Homo sapiens, UniProt Q5SQQ9 86-172)
VAX1 [39] = biological target: VAX1 (Homo sapiens, UniProt Q5SQQ9 86-172, T142I)
HOXA4 [40] = biological target: HOXA4 (Homo sapiens, UniProt Q00056 201-287, W262F)
VAX1 [41] = biological target: VAX1 (Homo sapiens, UniProt Q5SQQ9 86-172, K157R)
Sequence of VAX1 (Homo sapiens, UniProt Q5SQQ9 86-172, K157R) (Q5SQQ9 86-172 K157R): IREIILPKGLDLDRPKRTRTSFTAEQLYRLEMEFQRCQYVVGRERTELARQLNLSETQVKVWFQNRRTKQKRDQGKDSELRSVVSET

Sequence of NKX2-5 (Homo sapiens, UniProt P52952 125-210, R139K) (P52952 125-210 R139K): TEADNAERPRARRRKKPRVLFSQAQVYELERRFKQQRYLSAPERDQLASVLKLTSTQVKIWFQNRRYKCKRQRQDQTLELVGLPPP
Sequence of NKX2-5 (Homo sapiens, UniProt P52952 125-210) (P52952 125-210): as the sequence (P52952 125-210 R139K) above, with K15R counted along it
Sequence of HOXD13 (Homo sapiens, UniProt P35453 263-343, T313A) (P35453 263-343 T313A): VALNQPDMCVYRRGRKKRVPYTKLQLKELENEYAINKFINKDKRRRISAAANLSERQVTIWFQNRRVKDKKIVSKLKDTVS
Sequence of ALX3 (Homo sapiens, UniProt O95076 139-225, L168Q) (O95076 139-225 L168Q): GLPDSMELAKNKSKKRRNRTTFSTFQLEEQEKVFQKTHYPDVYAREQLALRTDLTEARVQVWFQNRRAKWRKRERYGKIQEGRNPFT
Sequence of HOXD13 (Homo sapiens, UniProt P35453 263-343, T313R) (P35453 263-343 T313R): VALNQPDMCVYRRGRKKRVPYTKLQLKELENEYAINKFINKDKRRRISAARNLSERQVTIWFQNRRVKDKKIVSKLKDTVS
Sequence of ALX3 (Homo sapiens, UniProt O95076 139-225, N203S) (O95076 139-225 N203S): as the sequence (O95076 139-225 L168Q) above, with Q30L, N65S counted along it
Sequence of HOXD13 (Homo sapiens, UniProt P35453 263-343) (P35453 263-343): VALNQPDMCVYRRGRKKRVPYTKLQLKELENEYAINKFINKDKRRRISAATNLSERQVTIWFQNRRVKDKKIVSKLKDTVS
Sequence of ALX3 (Homo sapiens, UniProt O95076 139-225) (O95076 139-225): as the sequence (O95076 139-225 L168Q) above, with Q30L counted along it
Sequence of ALX3 (Homo sapiens, UniProt O95076 139-225, L168V) (O95076 139-225 L168V): as the sequence (O95076 139-225 L168Q) above, with Q30V counted along it
Sequence of ALX3 (Homo sapiens, UniProt O95076 139-225, N203Q) (O95076 139-225 N203Q): as the sequence (O95076 139-225 L168Q) above, with Q30L, N65Q counted along it
Sequence of NKX3-2 (Homo sapiens, UniProt P78367 192-278, P234S) (P78367 192-278 P234S): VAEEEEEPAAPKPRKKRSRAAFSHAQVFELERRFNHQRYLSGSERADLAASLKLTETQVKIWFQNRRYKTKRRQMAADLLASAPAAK
Sequence of HOXA4 (Homo sapiens, UniProt Q00056 201-287, W262R) (Q00056 201-287 W262R): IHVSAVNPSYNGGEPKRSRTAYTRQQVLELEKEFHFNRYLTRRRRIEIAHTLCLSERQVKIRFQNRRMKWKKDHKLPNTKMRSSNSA
Sequence of HOXC9 (Homo sapiens, UniProt P31274 178-260, K195R) (P31274 178-260 K195R): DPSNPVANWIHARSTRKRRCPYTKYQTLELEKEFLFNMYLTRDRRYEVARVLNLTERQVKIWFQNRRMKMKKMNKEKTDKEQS
Sequence of HOXC9 (Homo sapiens, UniProt P31274 178-260) (P31274 178-260): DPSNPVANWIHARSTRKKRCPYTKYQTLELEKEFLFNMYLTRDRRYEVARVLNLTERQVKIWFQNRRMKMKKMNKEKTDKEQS
Sequence of NKX3-2 (Homo sapiens, UniProt P78367 192-278) (P78367 192-278): as the sequence (P78367 192-278 P234S) above, with S43P counted along it
Sequence of PROP1 (Homo sapiens, UniProt O75360 56-141, F88S) (O75360 56-141 F88S): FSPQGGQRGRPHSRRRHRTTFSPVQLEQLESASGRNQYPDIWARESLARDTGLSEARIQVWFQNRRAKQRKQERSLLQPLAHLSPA
Sequence of HOXA2 (Homo sapiens, UniProt O43364 129-215, Y150S) (O43364 129-215 Y150S): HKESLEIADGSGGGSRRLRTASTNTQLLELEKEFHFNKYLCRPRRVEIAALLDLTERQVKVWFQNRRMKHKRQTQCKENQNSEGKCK
Sequence of VAX1 (Homo sapiens, UniProt Q5SQQ9 86-172) (Q5SQQ9 86-172): as the sequence (Q5SQQ9 86-172 K157R) above, with R72K counted along it
Sequence of HOXA4 (Homo sapiens, UniProt Q00056 201-287, W262F) (Q00056 201-287 W262F): as the sequence (Q00056 201-287 W262R) above, with R62F counted along it
Sequence of HOXA2 (Homo sapiens, UniProt O43364 129-215, R185T) (O43364 129-215 R185T): as the sequence (O43364 129-215 Y150S) above, with S22Y, R57T counted along it
Sequence of HOXA4 (Homo sapiens, UniProt Q00056 201-287) (Q00056 201-287): as the sequence (Q00056 201-287 W262R) above, with R62W counted along it
Sequence of VAX1 (Homo sapiens, UniProt Q5SQQ9 86-172, T142I) (Q5SQQ9 86-172 T142I): as the sequence (Q5SQQ9 86-172 K157R) above, with T57I, R72K counted along it
Sequence of PROP1 (Homo sapiens, UniProt O75360 56-141, R99H) (O75360 56-141 R99H): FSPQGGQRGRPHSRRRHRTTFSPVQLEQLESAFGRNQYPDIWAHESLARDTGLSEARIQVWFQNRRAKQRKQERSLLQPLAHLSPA
Sequence of HOXC9 (Homo sapiens, UniProt P31274 178-260, R222W) (P31274 178-260 R222W): as the sequence (P31274 178-260) above, with R45W counted along it
Sequence of PRRX1 (Homo sapiens, UniProt P54821 80-166) (P54821 80-166): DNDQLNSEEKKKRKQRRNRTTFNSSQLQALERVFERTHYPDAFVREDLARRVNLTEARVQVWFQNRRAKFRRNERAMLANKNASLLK
Sequence of HOXC9 (Homo sapiens, UniProt P31274 178-260, R193K) (P31274 178-260 R193K): as the sequence (P31274 178-260) above, with R16K counted along it
Sequence of HOXA4 (Homo sapiens, UniProt Q00056 201-287, R217L) (Q00056 201-287 R217L): as the sequence (Q00056 201-287 W262R) above, with R17L, R62W counted along it
Sequence of HOXA2 (Homo sapiens, UniProt O43364 129-215) (O43364 129-215): as the sequence (O43364 129-215 Y150S) above, with S22Y counted along it
Sequence of PRRX1 (Homo sapiens, UniProt P54821 80-166, F113S) (P54821 80-166 F113S): as the sequence (P54821 80-166) above, with F34S counted along it
Sequence of PROP1 (Homo sapiens, UniProt O75360 56-141) (O75360 56-141): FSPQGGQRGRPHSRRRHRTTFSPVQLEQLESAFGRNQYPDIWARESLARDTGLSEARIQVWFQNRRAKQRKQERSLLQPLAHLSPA
Sequence of HOXA2 (Homo sapiens, UniProt O43364 129-215, R185K) (O43364 129-215 R185K): as the sequence (O43364 129-215 Y150S) above, with S22Y, R57K counted along it

GCTGGGCC
binding signal (NKX2-5 [1]): 8.63 upbm affinity estimate (log intensity, higher = more binding, comparable within an allelic series)
binding signal (PAX4 [2]): 9.06 upbm affinity estimate (log intensity, higher = more binding, comparable within an allelic series)
binding signal (PAX4 [3]): 9.06 upbm affinity estimate (log intensity, higher = more binding, comparable within an allelic series)
binding signal (ALX3 [4]): 7.66 upbm affinity estimate (log intensity, higher = more binding, comparable within an allelic series)
binding signal (PAX4 [5]): 9.13 upbm affinity estimate (log intensity, higher = more binding, comparable within an allelic series)
binding signal (PAX4 [6]): 8.94 upbm affinity estimate (log intensity, higher = more binding, comparable within an allelic series)
binding signal (ALX3 [7]): 7.62 upbm affinity estimate (log intensity, higher = more binding, comparable within an allelic series)
binding signal (PAX4 [8]): 9.03 upbm affinity estimate (log intensity, higher = more binding, comparable within an allelic series)
binding signal (ALX3 [9]): 7.58 upbm affinity estimate (log intensity, higher = more binding, comparable within an allelic series)
binding signal (ALX3 [10]): 7.61 upbm affinity estimate (log intensity, higher = more binding, comparable within an allelic series)
binding signal (PAX4 [11]): 9.05 upbm affinity estimate (log intensity, higher = more binding, comparable within an allelic series)
binding signal (ALX3 [12]): 7.64 upbm affinity estimate (log intensity, higher = more binding, comparable within an allelic series)
binding signal (NKX2-5 [13]): 8.61 upbm affinity estimate (log intensity, higher = more binding, comparable within an allelic series)

CAGCCCGG
binding signal (NKX2-5 [1]): 8.37 upbm affinity estimate (log intensity, higher = more binding, comparable within an allelic series)
binding signal (HOXA2 [14]): 7.16 upbm affinity estimate (log intensity, higher = more binding, comparable within an allelic series)
binding signal (HOXD13 [15]): 9.5 upbm affinity estimate (log intensity, higher = more binding, comparable within an allelic series)
binding signal (HOXA2 [16]): 10.1 upbm affinity estimate (log intensity, higher = more binding, comparable within an allelic series)
binding signal (HOXD13 [17]): 9.67 upbm affinity estimate (log intensity, higher = more binding, comparable within an allelic series)
binding signal (HOXD13 [18]): 9.74 upbm affinity estimate (log intensity, higher = more binding, comparable within an allelic series)
binding signal (HOXA2 [19]): 10.3 upbm affinity estimate (log intensity, higher = more binding, comparable within an allelic series)
binding signal (HOXA2 [20]): 7.06 upbm affinity estimate (log intensity, higher = more binding, comparable within an allelic series)
binding signal (NKX2-5 [13]): 8.35 upbm affinity estimate (log intensity, higher = more binding, comparable within an allelic series)

CACTTAGC
binding signal (NKX2-5 [1]): 12.6 upbm affinity estimate (log intensity, higher = more binding, comparable within an allelic series)
binding signal (PRRX1 [21]): 9.83 upbm affinity estimate (log intensity, higher = more binding, comparable within an allelic series)
binding signal (NKX2-6 [22]): 11.7 upbm affinity estimate (log intensity, higher = more binding, comparable within an allelic series)
binding signal (NKX2-6 [23]): 13.5 upbm affinity estimate (log intensity, higher = more binding, comparable within an allelic series)
binding signal (NKX2-6 [24]): 10.8 upbm affinity estimate (log intensity, higher = more binding, comparable within an allelic series)
binding signal (NKX3-2 [25]): 12.9 upbm affinity estimate (log intensity, higher = more binding, comparable within an allelic series)
binding signal (PRRX1 [26]): 11.8 upbm affinity estimate (log intensity, higher = more binding, comparable within an allelic series)
binding signal (NKX2-5 [13]): 12.5 upbm affinity estimate (log intensity, higher = more binding, comparable within an allelic series)
binding signal (NKX3-2 [27]): 13 upbm affinity estimate (log intensity, higher = more binding, comparable within an allelic series)

ACGGGGGC
binding signal (NKX2-5 [1]): 9.14 upbm affinity estimate (log intensity, higher = more binding, comparable within an allelic series)
binding signal (HOXC9 [28]): 9.65 upbm affinity estimate (log intensity, higher = more binding, comparable within an allelic series)
binding signal (HOXC9 [29]): 9.77 upbm affinity estimate (log intensity, higher = more binding, comparable within an allelic series)
binding signal (ALX3 [4]): 7.66 upbm affinity estimate (log intensity, higher = more binding, comparable within an allelic series)
binding signal (HOXC9 [30]): 9.64 upbm affinity estimate (log intensity, higher = more binding, comparable within an allelic series)
binding signal (ALX3 [7]): 7.79 upbm affinity estimate (log intensity, higher = more binding, comparable within an allelic series)
binding signal (PROP1 [31]): 6.75 upbm affinity estimate (log intensity, higher = more binding, comparable within an allelic series)
binding signal (PROP1 [32]): 6.67 upbm affinity estimate (log intensity, higher = more binding, comparable within an allelic series)
binding signal (ALX3 [9]): 7.65 upbm affinity estimate (log intensity, higher = more binding, comparable within an allelic series)
binding signal (HOXC9 [33]): 9.54 upbm affinity estimate (log intensity, higher = more binding, comparable within an allelic series)
binding signal (ALX3 [10]): 7.65 upbm affinity estimate (log intensity, higher = more binding, comparable within an allelic series)
binding signal (PROP1 [34]): 6.19 upbm affinity estimate (log intensity, higher = more binding, comparable within an allelic series)
binding signal (ALX3 [12]): 7.62 upbm affinity estimate (log intensity, higher = more binding, comparable within an allelic series)
binding signal (NKX2-5 [13]): 9.01 upbm affinity estimate (log intensity, higher = more binding, comparable within an allelic series)

CAGCCCCC
binding signal (NKX2-5 [1]): 8.75 upbm affinity estimate (log intensity, higher = more binding, comparable within an allelic series)
binding signal (HOXA4 [35]): 9.74 upbm affinity estimate (log intensity, higher = more binding, comparable within an allelic series)
binding signal (HOXA4 [36]): 9.65 upbm affinity estimate (log intensity, higher = more binding, comparable within an allelic series)
binding signal (HOXA4 [37]): 9.71 upbm affinity estimate (log intensity, higher = more binding, comparable within an allelic series)
binding signal (VAX1 [38]): 7.33 upbm affinity estimate (log intensity, higher = more binding, comparable within an allelic series)
binding signal (VAX1 [39]): 7.4 upbm affinity estimate (log intensity, higher = more binding, comparable within an allelic series)
binding signal (HOXA4 [40]): 9.62 upbm affinity estimate (log intensity, higher = more binding, comparable within an allelic series)
binding signal (VAX1 [41]): 7.13 upbm affinity estimate (log intensity, higher = more binding, comparable within an allelic series)
binding signal (NKX2-5 [13]): 8.67 upbm affinity estimate (log intensity, higher = more binding, comparable within an allelic series)

CGGTGGGC
binding signal (NKX2-5 [1]): 9.02 upbm affinity estimate (log intensity, higher = more binding, comparable within an allelic series)
binding signal (PAX4 [2]): 9.41 upbm affinity estimate (log intensity, higher = more binding, comparable within an allelic series)
binding signal (PAX4 [3]): 9.5 upbm affinity estimate (log intensity, higher = more binding, comparable within an allelic series)
binding signal (NKX2-6 [22]): 9.22 upbm affinity estimate (log intensity, higher = more binding, comparable within an allelic series)
binding signal (HOXD13 [15]): 9.46 upbm affinity estimate (log intensity, higher = more binding, comparable within an allelic series)
binding signal (PAX4 [5]): 9.39 upbm affinity estimate (log intensity, higher = more binding, comparable within an allelic series)
binding signal (HOXD13 [17]): 9.53 upbm affinity estimate (log intensity, higher = more binding, comparable within an allelic series)
binding signal (PAX4 [6]): 9.14 upbm affinity estimate (log intensity, higher = more binding, comparable within an allelic series)
binding signal (PAX4 [8]): 9.14 upbm affinity estimate (log intensity, higher = more binding, comparable within an allelic series)
binding signal (HOXD13 [18]): 9.44 upbm affinity estimate (log intensity, higher = more binding, comparable within an allelic series)
binding signal (PAX4 [11]): 9.26 upbm affinity estimate (log intensity, higher = more binding, comparable within an allelic series)
binding signal (NKX2-5 [13]): 9.07 upbm affinity estimate (log intensity, higher = more binding, comparable within an allelic series)
